# How the values were obtained:
# Assay in all cases: pooled miR-30 sensor sort-seq; sequence = guide strand
# Conditions in all cases: shRNA
# CDH24 = biological target: CDH24
# CDH2 = biological target: CDH2
# CDH20 = biological target: CDH20
# CENPO = biological target: CENPO
# CEP55 = biological target: CEP55
# CENPE = biological target: CENPE
# CEP110 = biological target: CEP110
# CFHR1 = biological target: CFHR1
# CETN1 = biological target: CETN1
# CHCHD8 = biological target: CHCHD8
# CHRM2 = biological target: CHRM2
# CHI3L1 = biological target: CHI3L1
# CHID1 = biological target: CHID1
# CHMP2A = biological target: CHMP2A
# Further: reference of the scale not given here.
sequence,measurement,setting,value
TGCAAGTCTGTGCTGATGCTGA,sensor-assay potency score (higher = more potent),CDH24,-0.691
TTTTTATCTCTATCAGACCTGA,sensor-assay potency score (higher = more potent),CDH2,-0.29
TTCATCTCTGCATTGATGCCTT,sensor-assay potency score (higher = more potent),CDH20,-0.00989
TATTTCTCTGATGTGCTCCCAG,sensor-assay potency score (higher = more potent),CENPO,-0.111
TTAACAATTTTAGCTAAGCAGA,sensor-assay potency score (higher = more potent),CEP55,-1.37
TGTAGTATCTGAGTCAACCTTA,sensor-assay potency score (higher = more potent),CENPE,0.878
TTTATGGTCTTGATAGTCCAAA,sensor-assay potency score (higher = more potent),CEP110,-1.01
TTGCATTGCTGAAATGTCGTTA,sensor-assay potency score (higher = more potent),CEP110,0.524
TTCATCTGCAATCTCAACTTGC,sensor-assay potency score (higher = more potent),CEP110,0.351
TTATGTTTAGACATCTGCCTTA,sensor-assay potency score (higher = more potent),CEP110,0.679
TTTAGGTTTAGAAACCTCCTCA,sensor-assay potency score (higher = more potent),CENPO,0.397
TTTTGATTTATCTAAATCCTTT,sensor-assay potency score (higher = more potent),CENPE,-0.683
TTTGTGAATACAACAGCTGATT,sensor-assay potency score (higher = more potent),CEP55,-0.95
TAAACCAAAAACTTGCTCCTGA,sensor-assay potency score (higher = more potent),CEP110,0.902
TTGCTCATTGATCTCCACTGTT,sensor-assay potency score (higher = more potent),CENPO,-0.258
TTTCTCAATTTCTAGGACCTGT,sensor-assay potency score (higher = more potent),CEP110,-0.0728
TTTATGCCTATCATCTTCCAGA,sensor-assay potency score (higher = more potent),CEP55,-0.706
TTTCTGTATGACAAGGTCCACA,sensor-assay potency score (higher = more potent),CENPO,-1.24
TAACACTCTCTAACATTTGTTG,sensor-assay potency score (higher = more potent),CENPE,0.0489
TTCTTTTTCTCTAACTCTCGGA,sensor-assay potency score (higher = more potent),CEP110,-0.414
TAACAGATTATTGTCATCCTGC,sensor-assay potency score (higher = more potent),CEP110,0.569
TTTTCTTCGAAATTCACTCAGT,sensor-assay potency score (higher = more potent),CEP55,0.403
TAGGTTTAGAAACCTCCTCAGC,sensor-assay potency score (higher = more potent),CENPO,-1.26
TAGTTGTATAGCTTCTTCCAGT,sensor-assay potency score (higher = more potent),CEP110,-0.43
TTTATTGATGAGTTGAAGCAGT,sensor-assay potency score (higher = more potent),CEP55,-0.0395
TTATTTTTTGAAACTGAAGGAA,sensor-assay potency score (higher = more potent),CENPO,-0.369
TTGTAGTCTACCACTCAACTGC,sensor-assay potency score (higher = more potent),CEP110,0.0361
TAGTCTACCACTCAACTGCTTG,sensor-assay potency score (higher = more potent),CEP110,-1.16
TAGCTGTTCATTTTGCTGCTTT,sensor-assay potency score (higher = more potent),CENPE,-0.023
TTATACAGCAATCTAGCACAGA,sensor-assay potency score (higher = more potent),CENPO,-0.484
TTGATCTCCACTGTTTGGTTGG,sensor-assay potency score (higher = more potent),CENPO,0.162
TTTTGTAGCACTGATTTCCTTT,sensor-assay potency score (higher = more potent),CENPE,-0.158
TAACCCATTAGCAATAACCTGA,sensor-assay potency score (higher = more potent),CEP55,-0.42
TTGAAACTGAAGGAAGTCCCGA,sensor-assay potency score (higher = more potent),CENPO,0.077
TTTCTTTCTGTCAAGAACTGGT,sensor-assay potency score (higher = more potent),CEP110,-0.248
TTACTTGGTGGTTCTGTCGGTC,sensor-assay potency score (higher = more potent),CENPE,0.00856
TTTGCTTGTATGTAGTTGCAAG,sensor-assay potency score (higher = more potent),CENPE,-0.96
TAGCTCTTGATGTAACATGAGG,sensor-assay potency score (higher = more potent),CENPE,-1.24
TTCTTGAGTATCTATATTCATG,sensor-assay potency score (higher = more potent),CENPE,-0.957
TTTTGCAGCTATCTCTTCCAGG,sensor-assay potency score (higher = more potent),CENPO,0.117
TAAGCATTCAGGTACTCGCAGA,sensor-assay potency score (higher = more potent),CENPO,-0.982
TAGTAGTCTCAGTAGACGCTGC,sensor-assay potency score (higher = more potent),CEP55,-0.26
TATTTTTTGAAACTGAAGGAAG,sensor-assay potency score (higher = more potent),CENPO,-1.18
TAATTTGCACAGTATCACCTTC,sensor-assay potency score (higher = more potent),CFHR1,0.283
ATTGAAGCTGATCTTCCCCGTG,sensor-assay potency score (higher = more potent),CETN1,-0.49
TATATGAGCATTTTGTACTGTG,sensor-assay potency score (higher = more potent),CFHR1,0.209
TTACACACAAATTCAGCTGATT,sensor-assay potency score (higher = more potent),CFHR1,-0.226
TTTCTTCATATTTTCTTCGAAA,sensor-assay potency score (higher = more potent),CEP55,-1.41
ATCAGCTTCGTCGATCATCTCC,sensor-assay potency score (higher = more potent),CETN1,-0.374
TCTTTGTGAATACAACAGCTGA,sensor-assay potency score (higher = more potent),CEP55,-0.875
TTGAAGCTGATCTTCCCCGTGC,sensor-assay potency score (higher = more potent),CETN1,0.267
TCATTGAAGCTGATCTTCCCCG,sensor-assay potency score (higher = more potent),CETN1,-0.662
TAGATCTAGACAAATTATGGGG,sensor-assay potency score (higher = more potent),CETN1,-0.0246
TCATCGTCATCAAAGAGCCTGA,sensor-assay potency score (higher = more potent),CETN1,-0.321
TCTGTCTCGACAGTATATGAGC,sensor-assay potency score (higher = more potent),CFHR1,-1.41
ATCCCGATCAGCTTCGTCGATC,sensor-assay potency score (higher = more potent),CETN1,-1.43
TGAAATTAAGAACTGATTTAAT,sensor-assay potency score (higher = more potent),CFHR1,-1.22
TTTCTCTTTTGGCCGGTGGAGG,sensor-assay potency score (higher = more potent),CETN1,-1.52
AGCTTCGTCGATCATCTCCTGC,sensor-assay potency score (higher = more potent),CETN1,-1.15
TTCGTCGATCATCTCCTGCAGC,sensor-assay potency score (higher = more potent),CETN1,-0.572
TTCTCGGACATCTTCTGCGTCA,sensor-assay potency score (higher = more potent),CETN1,-0.598
AACTTCTTGCTTCTGATCCTCA,sensor-assay potency score (higher = more potent),CETN1,-0.468
TTCTTCTTGCTGCTTTAGCAGA,sensor-assay potency score (higher = more potent),CEP55,-1.21
TTAGGTGCCACCTTTCTCTTTT,sensor-assay potency score (higher = more potent),CETN1,0.187
TTCTTCTTTGGTGTCCTTCTCG,sensor-assay potency score (higher = more potent),CETN1,0.166
TTCTTGCCTCCTCTGCAGCTCC,sensor-assay potency score (higher = more potent),CHCHD8,-1.23
TTGCTTCTGATCCTCAGTGAGC,sensor-assay potency score (higher = more potent),CETN1,-1.03
TTTTTGAACGAGATCTTCCCGG,sensor-assay potency score (higher = more potent),CETN1,0.117
TTGATAAGCATTCTTCTCCTTC,sensor-assay potency score (higher = more potent),CEP55,0.207
TTTACACACAAATTCAGCTGAT,sensor-assay potency score (higher = more potent),CFHR1,0.481
TCTTCTTTGGTGTCCTTCTCGG,sensor-assay potency score (higher = more potent),CETN1,-0.36
TTGCACAGTATCACCTTCCAGA,sensor-assay potency score (higher = more potent),CFHR1,-0.325
TTTCCCGTAGAATCTTTGCATT,sensor-assay potency score (higher = more potent),CFHR1,-1.19
TCTTGCTTCTGATCCTCAGTGA,sensor-assay potency score (higher = more potent),CETN1,0.681
TACTCATCTGTCTCGACAGTAT,sensor-assay potency score (higher = more potent),CFHR1,-0.805
TTTGGTGTCCTTCTCGGACATC,sensor-assay potency score (higher = more potent),CETN1,-1.04
TTCCCGAACTTCTTGCTTCTGA,sensor-assay potency score (higher = more potent),CETN1,0.00399
TATTGAACTAGAGATATGGAAA,sensor-assay potency score (higher = more potent),CETN1,-1.01
TTCGCGTCGATGGTCCCACTTC,sensor-assay potency score (higher = more potent),CETN1,-0.957
TTCAGGATTTCTTCTTTGGTGT,sensor-assay potency score (higher = more potent),CETN1,-0.547
TAAATTGTGAACTTCTTTTTGG,sensor-assay potency score (higher = more potent),CEP55,-0.104
TTTTGAACGAGATCTTCCCGGT,sensor-assay potency score (higher = more potent),CETN1,0.317
TTAAGAACTGATTTAATACTAA,sensor-assay potency score (higher = more potent),CFHR1,-0.326
TTTCATCTCCATTCTGACCTGA,sensor-assay potency score (higher = more potent),CHRM2,0.602
AAATCGTAGGTCATGATGCTAA,sensor-assay potency score (higher = more potent),CHI3L1,-0.871
ATGCGCTGTAGAGTAGTCGTAG,sensor-assay potency score (higher = more potent),CHID1,-0.323
TGCAATGATTTTCTTCTCCTGG,sensor-assay potency score (higher = more potent),CHMP2A,-0.535
TTGAGTGTCTGGATCTTGAGGG,sensor-assay potency score (higher = more potent),CHMP2A,0.547
TGTAGAGTAGTCGTAGGTCATG,sensor-assay potency score (higher = more potent),CHID1,-1.27
TTCATGGCTTGTGCCATCGAGT,sensor-assay potency score (higher = more potent),CHMP2A,-1.33
TGAAAACTGACTCTTCTCCAGC,sensor-assay potency score (higher = more potent),CHID1,-0.645
TTTGTGGTCCGCTTGACTGGGT,sensor-assay potency score (higher = more potent),CHRM2,-0.403
AAACTTGCGCACATAGCGCCGG,sensor-assay potency score (higher = more potent),CHMP2A,-0.531
TTAAAGGTCTTCTTGAAGGTGG,sensor-assay potency score (higher = more potent),CHRM2,0.265
TTCATCTTCCTCATCACCCATG,sensor-assay potency score (higher = more potent),CHMP2A,-0.68
TTTTGTGACACAGAAGTACCTG,sensor-assay potency score (higher = more potent),CHRM2,0.758
AACTTGCGCACATAGCGCCGGG,sensor-assay potency score (higher = more potent),CHMP2A,-1.16
TTCAGCTGTCTGTTCATGGTGC,sensor-assay potency score (higher = more potent),CHMP2A,0.372
TATTAGAGGCAACAGCACTGAC,sensor-assay potency score (higher = more potent),CHRM2,-0.688
TTGTTGGACTTGAGTGTCTGGA,sensor-assay potency score (higher = more potent),CHMP2A,-0.834
TCATCTTCACAATCTTGCGGGC,sensor-assay potency score (higher = more potent),CHRM2,-0.203
TAAAAAGTAATTGTTGACGGTC,sensor-assay potency score (higher = more potent),CHRM2,0.0384
TCACTGTCTAAGACGTTCCGGA,sensor-assay potency score (higher = more potent),CHID1,-0.147
TTCAGTGTCTGGATGTACCTGG,sensor-assay potency score (higher = more potent),CHID1,0.597
TTTCTGTCGCTCGCGGTCCAGC,sensor-assay potency score (higher = more potent),CHMP2A,-1.66
TTTGTGACACAGAAGTACCTGT,sensor-assay potency score (higher = more potent),CHRM2,0.495
TATCTCATCCTCACTGTCTAAG,sensor-assay potency score (higher = more potent),CHID1,-0.858
TTCGCCACTTGGACTTCGGGTC,sensor-assay potency score (higher = more potent),CHID1,-0.182
TTTGAGGTCCGTCACCACCAAA,sensor-assay potency score (higher = more potent),CHID1,-1.77
TTAGAGTTCTCATCTTTGGAAT,sensor-assay potency score (higher = more potent),CHRM2,-1.06
TTAGTCATCTTCACAATCTTGC,sensor-assay potency score (higher = more potent),CHRM2,0.87
TATAAGGACTTGTAAGAGCCAG,sensor-assay potency score (higher = more potent),CHRM2,-0.37
AAACTGACTCTTCTCCAGCAGC,sensor-assay potency score (higher = more potent),CHID1,-0.926
TTGAGCATGCCGTAGAGCGTCA,sensor-assay potency score (higher = more potent),CHI3L1,-0.951
TCTAGTTTCTGTCGCTCGCGGT,sensor-assay potency score (higher = more potent),CHMP2A,-0.825
TAGTCCATACCATAGAAGTTGA,sensor-assay potency score (higher = more potent),CHID1,-1.13
TATTCTGCTTTTCATCTCCATT,sensor-assay potency score (higher = more potent),CHRM2,-1.16
TTTGCCGAGCAGTAGCTGCGAT,sensor-assay potency score (higher = more potent),CHID1,-0.629
AAGTCTTTTGCCATGATGCGAA,sensor-assay potency score (higher = more potent),CHMP2A,-0.973
TTTAATGGAAACCATGACTAGG,sensor-assay potency score (higher = more potent),CHRM2,-0.722
